Assay outcomes as filed in PubChem BioAssay.
Sampled rows, rich in hits. Any-hit rate of the full collection: about 3.1%.
esBAF inh = Bmi1 luciferase reporter increase in mESCs, primary screen, esBAF inhibitor project, mouse ES cells, Bmi1 luciferase knock-in, single point. AID 602393, 2012. 24 h; 100% = twice the neutral-well signal. reporter increase, % at 12.5 µM. 2% of 350,000 active; in the data active = activation above about 40%; inconclusive = no clear call, values can overlap the other calls;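 note: a rise in the Bmi1 reporter signal indicates esBAF inhibition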
Wnt bcat act = Wnt/beta-catenin pathway activators, primary screen, cell-based, plate reader, single point; activation, % at 9.35 µM; Wnt/beta-catenin reporter cell assay, activator; AID 743398, 2014; 1.2% of 300,000 active; in the data active = activation above about 30%, passing the limit was not always enough; inconclusive = no clear call, values can overlap the other calls
C2C12 statin = suppressors of statin myotoxicity in C2C12 myotubes, primary screen, cell-based, single point, plate reader | C2C12 myotubes + simvastatin, ATP luminescence, 48 h; scaled: DMSO 0, geranylgeraniol control 100 | rescue of ATP level, % at 7.49 µM | 0.78% of 330,000 active | AID 602340, 2012;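 active = mean ATP rescue above about 67%, or every replicate alone reaching that limit, limit read from the data, passing the limit was not always enough; inconclusive = no clear call, values can overlap the other calls; inactive = mean under the limit and some replicate under it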;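 note: myotubes were challenged with 10 µM simvastatin during compound exposure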
Rtt109 Vps75 = inhibitors of C. albicans Rtt109/Vps75 HAT, primary screen, biochemical, ThioGlo CoA-SH fluorescence, plate reader; Histone acetyltransferase RTT109 (Candida albicans (strain SC5314 / ATCC MYA-2876)), …; purified Rtt109/Vps75, 4 h; inhibition, % at 34.9 µM; 0.16% of 330,000 active; AID 540336, 2011;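 active = inhibition of at least 50% in every replicate; inconclusive = best replicate reaches 50% inhibition but some replicates fall short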
Target sequence (Q5AAJ8 whole entry, looked up): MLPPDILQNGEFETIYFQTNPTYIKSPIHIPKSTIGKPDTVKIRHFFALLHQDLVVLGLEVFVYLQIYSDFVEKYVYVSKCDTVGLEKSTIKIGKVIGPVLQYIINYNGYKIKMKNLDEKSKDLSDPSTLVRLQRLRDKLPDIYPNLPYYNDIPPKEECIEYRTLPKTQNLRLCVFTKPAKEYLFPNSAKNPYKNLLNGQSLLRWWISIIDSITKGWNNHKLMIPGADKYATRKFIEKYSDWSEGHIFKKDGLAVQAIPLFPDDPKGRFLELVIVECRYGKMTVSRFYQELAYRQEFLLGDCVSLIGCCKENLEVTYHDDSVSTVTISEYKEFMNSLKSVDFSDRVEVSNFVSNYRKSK
MITF TRPM1 HTS = activators of MITF-driven TRPM1 promoter reporter, primary screen, cell-based, SK-MEL-5, luciferase, single point | SK-MEL-5 TRPM1-promoter luciferase, 24 h; % of positive control, neutral wells = 0 | activation, % at 12.5 µM | 0.75% of 300,000 active | AID 588334, 2011;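 active = mean activation of at least 80% with every replicate also reaching 80%; inconclusive = mean reaches 80% but some replicate falls short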
Large screens that a line does not name were inactive.

C[C@@H]1CN([C@H](C)CO)C(=O)Cc2cc(NS(C)(=O)=O)ccc2O[C@@H]1CN(C)C(=O)Nc1ccccc1	none (no result: Wnt bcat act, Rtt109 Vps75, MITF TRPM1 HTS)
Cn1cnc(CCNC(=O)C[C@@H]2CC[C@H]3[C@@H](COC[C@@H](O)CN3C(=O)Nc3ccc(F)cc3)O2)c1	none (no result: Wnt bcat act, Rtt109 Vps75, MITF TRPM1 HTS)
COC(=O)[C@H]1[C@H](CO)[C@H]2Cn3c(ccc(-c4ccccc4)c3=O)[C@H]2N1CCc1ccccc1	none (no result: Wnt bcat act, Rtt109 Vps75, MITF TRPM1 HTS)
Cn1c(NCc2ccc(Cl)cc2)nc2ccccc21	esBAF inh 71
COc1ccc2c(C)cc(=O)oc2c1	none
Fc1ccccc1/C=N/n1cc(-c2ccccc2)[nH]c1=S	esBAF inh 54
CC(=O)Nc1ccccc1OCC(=O)c1ccc2c(c1)OCO2	esBAF inh inconclusive, Wnt bcat act 36.9 (no result: C2C12 statin, Rtt109 Vps75, MITF TRPM1 HTS)
CCOC(=O)Cc1nnc(NC(=O)COc2ccc(C)cc2)s1	none (no result: Wnt bcat act)
CCCCCOc1ccc(CSc2ncn[nH]2)cc1	esBAF inh 46.6, MITF TRPM1 HTS inconclusive (no result: Wnt bcat act)
C/C=C/c1cnc2c(c1)C(=O)N([C@@H](C)CO)C[C@@H](C)[C@@H](CN(C)Cc1cccc(C(=O)O)c1)O2	none (no result: Wnt bcat act, Rtt109 Vps75, MITF TRPM1 HTS)
CS(=O)(=O)N(CC(=O)N/N=C/c1cccs1)c1cccc(Cl)c1Cl	C2C12 statin 118.6 (no result: MITF TRPM1 HTS)
C[C@@H]1CCCCO[C@@H](CN(C)S(=O)(=O)c2cn(C)cn2)[C@H](C)CN([C@H](C)CO)C(=O)c2cc(NC(=O)Nc3ccc(C(F)(F)F)cc3)ccc2O1	none (no result: Wnt bcat act, Rtt109 Vps75, MITF TRPM1 HTS)
COc1ccc2c(c1)C(=NN)c1cc(OC)ccc1-2	esBAF inh 43 (no result: Wnt bcat act)
CC(=O)NC1C(OCc2ccccc2)OC(CO)C(OC(C)=O)C1OC(C)=O (stereo not given)	Wnt bcat act 36.0 (no result: esBAF inh, C2C12 statin)
Cc1cccc(S(=O)(=O)N2C[C@H](O)COC[C@H]3O[C@H](CC(=O)Nc4ccccc4)CC[C@@H]32)c1	none (no result: Wnt bcat act, Rtt109 Vps75, MITF TRPM1 HTS)
COc1cc(C)c(S(=O)(=O)N2CCN=C2c2ccccc2)cc1C	none (no result: esBAF inh, Wnt bcat act, C2C12 statin)
CN(C)C(=O)c1ccc(COc2ccccc2Br)o1	esBAF inh 62 (no result: Wnt bcat act)
COc1ccc(NC(=O)c2ccc(-c3csc(C)n3)cc2)cc1	esBAF inh 41 (no result: MITF TRPM1 HTS)
COCCNC(=O)c1cc2c(c(-c3cccc(C4=CCCC4)c3)n1)[C@@H](CCO)N([S@](=O)C(C)(C)C)C2	none (no result: Wnt bcat act, Rtt109 Vps75, MITF TRPM1 HTS)
CC(C)(C)C1CCc2c(sc(NC(=O)CSc3nnc(-c4ccccc4)o3)c2C#N)C1 (stereo not given)	Rtt109 Vps75 56
CCCCOc1ccc(CSc2ncn[nH]2)cc1	none (no result: C2C12 statin)
C[C@H](CO)N1C[C@H](C)[C@@H](CN(C)C(=O)C2CCOCC2)Oc2ncc(C3=CCCC3)cc2C1=O	none (no result: Wnt bcat act, Rtt109 Vps75, MITF TRPM1 HTS)
COc1cc(NS(=O)(=O)c2ccc(NC(=S)NC(=O)/C=C/c3ccc(F)cc3)cc2)ncn1	Wnt bcat act 41
CC1(O)CC(c2ccc(Cl)cc2)=NN1C(=O)c1ccc(Cl)cc1 (stereo not given)	none
O=C(C[n+]1ccc(C(=O)N/N=C/c2ccc(O)cc2)cc1)c1ccccc1	none
Cc1ccc(-c2nc3ccsc3c(=O)o2)cc1	Wnt bcat act 50.2 (no result: esBAF inh, C2C12 statin)
O=c1cc(-c2ccccc2)oc2ccc(Cl)cc12	Wnt bcat act 47 (no result: esBAF inh, C2C12 statin, MITF TRPM1 HTS)
CC(=O)Nc1ccc2c(c1)nc1n2CCOC1	none (no result: Wnt bcat act)
Cc1ccc(NC(=O)c2noc3c2CCCCC3)cc1	none
Cc1cc(CNC(=O)c2ccc3nc(Cc4ccccc4F)oc3c2)nn1C	esBAF inh 69, MITF TRPM1 HTS 94
CC(C)/C=C1\CCc2c([nH]c3ccccc23)C1=O	none (no result: esBAF inh, C2C12 statin)
C[C@@H]1CN([C@@H](C)CO)C(=O)c2cc(-c3ccccc3)cnc2O[C@@H]1CN(C)C(=O)NC1CCCC1	none (no result: Wnt bcat act, Rtt109 Vps75, MITF TRPM1 HTS)
CSCCC(c1nc2ccccc2[nH]1)n1c(-c2ccc(C)cc2)nc2ccccc21 (stereo not given)	none (no result: esBAF inh, C2C12 statin, Rtt109 Vps75, MITF TRPM1 HTS)
O=C(CSc1nnc(-c2cccc(F)c2)o1)N1CCCC1	esBAF inh 44
C[C@@H]1CCCCO[C@@H](CN(C)C)[C@H](C)CN([C@H](C)CO)C(=O)c2cc(NC(=O)C3CCCCC3)ccc2O1	none (no result: Wnt bcat act, Rtt109 Vps75, MITF TRPM1 HTS)
COc1ccc(Nc2nc(N)nc(CSC(=S)N3CCOCC3)n2)cc1	esBAF inh 49
O=C(CCCn1c(=O)oc2ccccc21)Nc1ccccc1	esBAF inh 51
O=C(Nc1ccc(F)c(F)c1)NC1CCCCC1	esBAF inh 66
c1ccc2c(c1)-c1nc3ccccc3cc1C2N1CCCCC1 (stereo not given)	none (no result: esBAF inh, C2C12 statin, Rtt109 Vps75, MITF TRPM1 HTS)
C[C@H]1CN([C@@H](C)CO)C(=O)c2cc(-c3cncnc3)cnc2O[C@H]1CN(C)C(=O)Cc1ccccc1	none (no result: Wnt bcat act, Rtt109 Vps75, MITF TRPM1 HTS)
Cc1ccc(O)c(NC(=O)c2noc3c2CCCCC3)c1	esBAF inh 51
COc1ccc(S(=O)(=O)NNC(=O)c2sccc2-n2cccc2)cc1	C2C12 statin 96.1
CC(=O)Nc1ccc(NC(=O)CN(c2ccccc2Cl)S(C)(=O)=O)cc1	Wnt bcat act 40.0
C[C@H]1CN([C@@H](C)CO)C(=O)c2cccc(NC(=O)C3CC3)c2O[C@H]1CN(C)C(=O)Nc1ccc(C(F)(F)F)cc1	none (no result: Wnt bcat act, Rtt109 Vps75, MITF TRPM1 HTS)
CCOC(=O)c1ccc(-c2ccc3c(c2)CCC3)nc1C	Wnt bcat act 38.0
O=C(Nc1ccc2nc(-c3ccco3)[nH]c2c1)c1ccco1	Wnt bcat act 37 (no result: MITF TRPM1 HTS)
S=C1Cc2ccccc2N1	C2C12 statin 74
O=C(O)c1ccc(N/N=C/c2cc3ccccc3nc2Cl)cc1	MITF TRPM1 HTS 88 (no result: esBAF inh, C2C12 statin)
COc1ccc(-c2csc(COC(=O)C(C)(C)C)n2)cc1	none (no result: esBAF inh, C2C12 statin)
C[C@H](CO)N1C[C@H](C)[C@@H](CN(C)Cc2ccc(Cl)c(Cl)c2)Oc2ccc(NS(=O)(=O)c3ccc(Cl)cc3)cc2C1=O	none (no result: Wnt bcat act, Rtt109 Vps75, MITF TRPM1 HTS)
CC(C)N(C(=O)CSc1ncnc2sc(-c3ccccc3)cc12)C(C)C	esBAF inh 59 (no result: Wnt bcat act)
CCC(=O)/C=C1/Sc2ccccc2N1CC	C2C12 statin 112
CNC(=O)C[C@H]1CC[C@@H]2[C@@H](COc3ccc(NC(=O)c4ccccc4OC)cc3C(=O)N2C)O1	none (no result: Wnt bcat act, Rtt109 Vps75, MITF TRPM1 HTS)
CCOC(=O)CC(NC(=O)c1cc2cccc(OC)c2oc1=O)c1ccc(OC)cc1 (stereo not given)	esBAF inh 50
CCCc1nc2c3ccccc3ccn2c1Cc1cccc(F)c1	esBAF inh 46 (no result: Rtt109 Vps75, MITF TRPM1 HTS)
COc1ccc(NC(=O)CNS(=O)(=O)c2cccs2)c(OC)c1	Rtt109 Vps75 63 (no result: Wnt bcat act)
O=C(Nc1ccccc1)N1CCCCN2[C@H](CO)[C@H](c3ccc(Br)cc3)[C@@H]2C1	none (no result: Wnt bcat act, Rtt109 Vps75, MITF TRPM1 HTS)
